Here are results for six compounds from PubChem BioAssay (EPA / NIEHS).

Each structure is given as a SMILES string. “And” between values parts separate entries of the source, which are not always exact repeats. Identical values can stand only once. Where a structure was tested more than once in an assay, its records may differ in their call. The source made the active and inactive calls. The calls were made as follows: active = hit-call score of the fitted dose curve at least 0.9, where 1 is the maximum; inactive = score below 0.9.

Read-out in assay [1]: Urokinase-type plasminogen activator receptor (uPAR), PLAUR (gene 5329)
The assay can be described thus: BSK_4H_uPAR: BioMAP Diversity Plus: 4H Assay for Urokinase-type plasminogen activator receptor (uPAR) Biomarker Activity (AID 2283030). Conditions: primary human endothelial cells (HUVEC); actives raise or lower the signal. Summed up:
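Human umbilical vein endothelial cells in the 4H system, 24 h after chemical dosing. Cell-surface uPAR measured by ELISA, fitted in both directions versus DMSO; cytotoxicity checked by SRB total protein in parallel cultures.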

Read-out in assay [2]: Vascular endothelial growth factor receptor 2 (Homo sapiens) (UniProt P35968)
Description: BSK_4H_VEGFRII: BioMAP Diversity Plus: 4H Assay for Vascular endothelial growth factor receptor 2 (VEGFR2) Biomarker Activity (AID 2283031). Conditions: primary human endothelial cells (HUVEC); actives raise or lower the signal. In a few lines: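 Primary human umbilical vein endothelial cells (4H system), 24 h exposure; cell-surface VEGFR2 measured by ELISA. Bidirectional fitting versus DMSO; cytotoxicity checked in parallel by SRB total-protein staining.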

Read-out in assay [3]: Human Leukocyte Antigen - DR isotype (HLADR), HLA-DRA (gene 3122)
Description: BSK_BE3C_HLADR: BioMAP Diversity Plus: BE3C Assay for Human Leukocyte Antigen - DR isotype (HLADR) Biomarker Activity (AID 2283032). Conditions: primary human bronchial epithelial cells; actives raise or lower the signal. Summed up:
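Human primary bronchial epithelial cells in the BE3C system were exposed to chemicals for 24 h, after which HLA-DR levels were quantified by ELISA. Activity was fitted bidirectionally, gain or loss of signal, against DMSO as negative control and baseline.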

Read-out in assay [4]: Vascular cell adhesion molecule 1 (VCAM1), VCAM1 (gene 7412)
Description: BSK_4H_VCAM1: BioMAP Diversity Plus: 4H Assay for Vascular cell adhesion molecule 1 (VCAM1) Biomarker Activity (AID 2283033).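 As to outcome: cell-surface VCAM-1 protein measured by ELISA.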 The conditions noted are these: primary human endothelial cells (HUVEC); actives raise or lower the signal. Summed up: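 Primary human umbilical vein endothelial cells were exposed to chemicals for 24 h, after which VCAM-1 was quantified by ELISA. Responses were fitted bidirectionally against DMSO as negative control and activity baseline.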

Read-out in assay [5]: Interferon-gamma inducible Protein 10 (IP10), CXCL10 (gene 3627)
The assay can be described thus: BSK_BE3C_IP10: BioMAP Diversity Plus: BE3C Assay for Interferon-gamma inducible Protein 10 (IP10) Biomarker Activity (AID 2283034). The conditions noted are these: primary human bronchial epithelial cells; actives raise or lower the signal. Summed up:
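Human primary bronchial epithelial cells were exposed to chemicals for 24 hours, after which IP-10 levels were measured by ELISA. Data were fitted bidirectionally against DMSO, which served as the negative control and activity baseline.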

Read-out in assay [6]: Monokine induced gamma interferon (MIG), CXCL9 (gene 4283)
The assay can be described thus: BSK_BE3C_MIG: BioMAP Diversity Plus: BE3C Assay for Monokine induced gamma interferon (MIG) Biomarker Activity (AID 2283035).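 Also: MIG protein measured by ELISA in BE3C cultures after 24 h of dosing.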 Conditions: primary human bronchial epithelial cells; actives raise or lower the signal. Summed up:
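Primary human bronchial epithelial cells treated for 24 h; MIG levels measured by ELISA, fitted bidirectionally versus DMSO. Parallel SRB total-protein staining assessed cytotoxicity.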

Read-out in assay [7]: Plasminogen activator inhibitor-1 (PAI1), SERPINE1 (gene 5054)
The assay can be described thus: BSK_BE3C_PAI1: BioMAP Diversity Plus: BE3C Assay for Plasminogen activator inhibitor-1 (PAI1) Biomarker Activity (AID 2283037). Conditions: primary human bronchial epithelial cells; actives raise or lower the signal. In a few lines: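 Human primary bronchial epithelial cells were exposed to chemical for 24 h, then PAI-1 was quantified by ELISA. Activity was fitted bidirectionally relative to the DMSO negative control baseline.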

Read-out in assay [8]: urokinase plasminogen activator (uPA), PLAU (gene 5328)
The assay can be described thus: BSK_BE3C_uPA: BioMAP Diversity Plus: BE3C Assay for urokinase plasminogen activator (uPA) Biomarker Activity (AID 2283038).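 As to outcome: uPA protein level quantified by ELISA in cell cultures; uPA read one day after compound addition.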 The conditions noted are these: primary human bronchial epithelial cells; actives raise or lower the signal. Summed up:
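Primary human bronchial epithelial cells, uPA measured by ELISA 24 h after dosing. Bidirectional change relative to DMSO; cytotoxicity checked in parallel cultures by sulforhodamine B total-protein staining.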

Read-out in assay [9]: Urokinase-type plasminogen activator receptor (uPAR), PLAUR (gene 5329)
Description: BSK_BE3C_uPAR: BioMAP Diversity Plus: BE3C Assay for Urokinase-type plasminogen activator receptor (uPAR) Biomarker Activity (AID 2283039).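 Also: cells exposed to compound for one day before measurement.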 The conditions noted are these: primary human bronchial epithelial cells; actives raise or lower the signal. In a few lines: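 Primary human bronchial epithelial cells were dosed with chemical and harvested 24 h later; uPAR was quantified by ELISA. Activity was fitted bidirectionally against DMSO as negative control and baseline.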

Read-out in assay [10]: Interleukin-6 (IL6), IL6 (gene 3569)
The assay can be described thus: BSK_CASM3C_IL6: BioMAP Diversity Plus: CASM3C Assay for Interleukin-6 (IL6) Biomarker Activity for (AID 2283040). Conditions: primary human coronary artery smooth muscle cells; actives raise or lower the signal.

Read-out in assay [11]: Tissue plasminogen activator (tPA), PLAT (gene 5327)
The assay can be described thus: BSK_BE3C_tPA: BioMAP Diversity Plus: BE3C Assay for Tissue plasminogen activator (tPA) Biomarker Activity (AID 2283041).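 As to outcome: tPA level quantified by ELISA one day after compound addition.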 The conditions noted are these: primary human bronchial epithelial cells; actives raise or lower the signal. In a few lines: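 Human primary bronchial epithelial cells were dosed with chemical and tPA biomarker levels measured by ELISA 24 hours later. Activity was fitted bidirectionally against DMSO as negative control and baseline.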

Read-out in assay [12]: Interleukin-8 (IL8), CXCL8 (gene 3576)
The assay can be described thus: BSK_CASM3C_IL8: BioMAP Diversity Plus: CASM3C Assay for Interleukin-8 (IL8) Biomarker Activity (AID 2283042).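 Also: IL-8 protein level quantified by ELISA.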 The conditions noted are these: primary human coronary artery smooth muscle cells; actives raise or lower the signal.

Read-out in assay [13]: Human Leukocyte Antigen - DR isotype (HLADR), HLA-DRA (gene 3122)
Description: BSK_CASM3C_HLADR: BioMAP Diversity Plus: CASM3C Assay for Human Leukocyte Antigen - DR isotype (HLADR) Biomarker Activity (AID 2283043).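 Also: cell-surface HLA-DR protein level quantified by ELISA.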 The conditions noted are these: primary human coronary artery smooth muscle cells; actives raise or lower the signal.

Read-out in assay [14]: Macrophage colony-stimulating factor (MCSF), CSF1 (gene 1435)
Description: BSK_CASM3C_MCSF: BioMAP Diversity Plus: CASM3C Assay for Macrophage colony-stimulating factor (MCSF) Biomarker Activity (AID 2283044).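 Also: M-CSF protein amount quantified by ELISA after 24 h exposure.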 Conditions: primary human coronary artery smooth muscle cells; actives raise or lower the signal.

Read-out in assay [15]: Low-density lipoprotein receptor (LDLR), LDLR (gene 3949)
The assay can be described thus: BSK_CASM3C_LDLR: BioMAP Diversity Plus: CASM3C Assay for Low-density lipoprotein receptor (LDLR) Biomarker Activity (AID 2283045).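 Also: LDLR protein level on the cell surface quantified by ELISA.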 The conditions noted are these: primary human coronary artery smooth muscle cells; actives raise or lower the signal.

Read-out in assay [16]: Monocyte Chemoattractant Protein-1 (MCP1), CCL2 (gene 6347)
Description: BSK_CASM3C_MCP1: BioMAP Diversity Plus: CASM3C Assay for Monocyte Chemoattractant Protein-1 (MCP1) Biomarker Activity (AID 2283046).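 Also: MCP-1 level quantified by ELISA 24 h after dosing.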 Conditions: primary human coronary artery smooth muscle cells; actives raise or lower the signal.

Assay [17] in a line: BSK_CASM3C_Proliferation: Cell Proliferation Assessment in the BioMAP Diversity Plus: CASM3C Assay (AID 2283047).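 Also: sulforhodamine B total protein stain as relative cell number at 560 nm; sub-confluent cells exposed 48 h before staining; fitted both ways against DMSO so gain or loss of cell number.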 The conditions noted are these: primary human coronary artery smooth muscle cells.
Read-out in assay [18]: Monokine induced gamma interferon (MIG), CXCL9 (gene 4283)
The assay can be described thus: BSK_CASM3C_MIG: BioMAP Diversity Plus: CASM3C Assay for Monokine induced gamma interferon (MIG) Biomarker Activity (AID 2283048). The conditions noted are these: primary human coronary artery smooth muscle cells; actives raise or lower the signal.

Read-out in assay [19]: serum amyloid A (SAA), SAA1 (gene 6288)
Description: BSK_CASM3C_SAA: BioMAP Diversity Plus: CASM3C Assay for serum amyloid A (SAA) Biomarker Activity (AID 2283049).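 Also: SAA protein level quantified by ELISA.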 The conditions noted are these: primary human coronary artery smooth muscle cells; actives raise or lower the signal.

Read-out in assay [20]: Transforming growth factor beta 1 (TGFb1), TGFB1 (gene 7040)
Description: BSK_BE3C_TGFb1: BioMAP Diversity Plus: BE3C Assay for Transforming growth factor beta 1 (TGFb1) Biomarker Activity (AID 2283036). The conditions noted are these: primary human bronchial epithelial cells; actives raise or lower the signal. Summed up: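 Human primary bronchial epithelial cells (BE3C system) were dosed with chemical and TGF-b1 levels measured by ELISA at 24 h. Activity was fitted bidirectionally relative to DMSO negative control as baseline.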

Take `CCCC(C)C(=O)OCC` (centres undefined): the result in [1], in [2], in assay [3], in assay [4], in assay [5] and in assay [6] was inactive. The result in [7], in assay [8], in assay [9], in assay [10], in assay [11] and in assay [12] was inactive. The result in assay [13], in assay [14], in [15], in assay [16], in [17] and in [18] was inactive. The outcome in assay [19] was inactive.

Take `C1CNCCN1`: the result in assay [1], in assay [2], in [3], in assay [4], in [5] and in [6] was inactive. Moreover, the result in assay [20], in [7], in [8], in assay [9], in assay [10] and in [12] was inactive. The outcome in assay [13], in assay [14], in assay [15], in assay [16], in assay [17] and in [18] was inactive. In addition, the result in [19] was inactive.

Take `Nc1nc(N)nc(-c2ccccc2)n1`: the outcome in assay [1], in assay [2], in [3], in assay [4], in assay [5] and in assay [6] was inactive. The result in assay [7], in assay [8], in assay [9], in assay [10], in [11] and in assay [12] was inactive. The outcome in [13], in [14], in assay [15], in assay [16], in assay [17] and in assay [18] was inactive. Further, in [19], the result was inactive.

For the compound `C[N+](C)(C)CCCNS(=O)(=O)C(F)(F)C(F)(F)C(F)(F)C(F)(F)C(F)(F)C(F)(F)C(F)(F)C(F)(F)F`, the outcome in [2], in assay [3], in assay [4], in assay [6], in assay [7] and in assay [8] was inactive. In addition, the outcome in [9], in [10], in [12], in assay [13], in assay [14] and in [16] was inactive. Besides, the outcome in [17], in assay [18] and in [19] was inactive. Besides, the half-maximal activity concentration (AC50) was 54.8 µM (active) in assay [3]; 30 µM (active) and 43.7 µM (active) in assay [5]; 1.1 µM (active) in [8]; 17.1 µM (active) and 18.5 µM (active) in [11]; 16.8 µM (active) in assay [14]; 19.5 µM (active) and 26.4 µM (active) in assay [15]. For the same compound, the AC50 in assay [19] was 7.89 µM (active).

As to `C=CC(=O)OCC(C)OCC(C)OCC(C)OC(=O)C=C` (centres undefined), the AC50 was 31.1 µM (active) in assay [1]; 13.6 µM (active) in assay [3]; 10.1 µM (active) in [4]; 30.6 µM (active) in assay [5]; 16.1 µM (active) in assay [10]; 14.9 µM (active) in [13]. The AC50 is 25.2 µM (active) in assay [14]; 20 µM (active) in assay [16]; 20 µM (active) in assay [17]; 29.1 µM (active) in [18]; 5.95 µM (active) in assay [19]. Also, the outcome in assay [2], in [6], in [20], in [7], in assay [8] and in [9] was inactive. The outcome in assay [11], in assay [12] and in assay [15] was inactive.

For the compound `CC(Cl)COP(=O)(OCC(C)Cl)OCC(C)Cl` (centres undefined), the result in assay [1], in assay [2], in [3], in assay [4], in [5] and in assay [6] was inactive. For the same compound, the outcome in [20], in [7], in assay [8], in assay [9], in assay [10] and in [11] was inactive. Besides, the outcome in assay [12], in [13], in assay [14], in [15], in [16] and in assay [18] was inactive. Moreover, the outcome in assay [19] was inactive. Also, in assay [17], the AC50 was 0.159 µM (active).

By AC50 is commonly meant the midpoint of the concentration-response curve, whichever way the signal moves.
